38 targets from the supplement of paper PMC10849652 can be followed below.

About 7,900 targets were measured; listed, in parts, are those with a hit and a random draw of the rest. About 0.6% of all pairs of compound and target were hits. Unmarked numbers belong to inactive results.

Sequence of UniProt Q6P9B9 (Q6P9B9 whole entry, looked up): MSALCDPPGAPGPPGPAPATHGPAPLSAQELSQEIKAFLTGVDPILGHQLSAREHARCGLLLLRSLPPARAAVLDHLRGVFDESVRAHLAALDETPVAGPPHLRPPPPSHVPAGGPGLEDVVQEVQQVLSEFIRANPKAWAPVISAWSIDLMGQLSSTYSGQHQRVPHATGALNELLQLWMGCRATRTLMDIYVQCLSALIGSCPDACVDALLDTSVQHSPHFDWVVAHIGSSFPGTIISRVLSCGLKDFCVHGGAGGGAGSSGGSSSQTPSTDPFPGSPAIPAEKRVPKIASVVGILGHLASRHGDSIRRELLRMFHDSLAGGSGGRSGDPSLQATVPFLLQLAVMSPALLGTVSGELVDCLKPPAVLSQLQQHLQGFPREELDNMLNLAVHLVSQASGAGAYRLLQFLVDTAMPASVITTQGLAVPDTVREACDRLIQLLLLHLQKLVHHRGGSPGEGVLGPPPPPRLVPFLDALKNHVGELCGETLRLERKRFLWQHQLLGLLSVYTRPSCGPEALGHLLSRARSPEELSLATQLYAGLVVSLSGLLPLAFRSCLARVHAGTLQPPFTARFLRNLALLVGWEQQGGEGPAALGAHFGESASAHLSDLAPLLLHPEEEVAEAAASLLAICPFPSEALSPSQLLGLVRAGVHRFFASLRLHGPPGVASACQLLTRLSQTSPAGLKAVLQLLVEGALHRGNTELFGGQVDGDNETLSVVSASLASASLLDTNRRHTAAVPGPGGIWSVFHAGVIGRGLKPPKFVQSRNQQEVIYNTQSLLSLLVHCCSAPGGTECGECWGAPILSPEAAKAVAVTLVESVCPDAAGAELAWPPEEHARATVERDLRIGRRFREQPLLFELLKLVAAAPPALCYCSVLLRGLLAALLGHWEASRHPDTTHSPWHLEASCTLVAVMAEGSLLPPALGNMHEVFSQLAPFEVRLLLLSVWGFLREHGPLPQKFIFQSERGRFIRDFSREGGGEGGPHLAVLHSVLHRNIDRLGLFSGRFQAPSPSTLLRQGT
Sequence of UniProt Q9H9P8 (Q9H9P8 whole entry, looked up): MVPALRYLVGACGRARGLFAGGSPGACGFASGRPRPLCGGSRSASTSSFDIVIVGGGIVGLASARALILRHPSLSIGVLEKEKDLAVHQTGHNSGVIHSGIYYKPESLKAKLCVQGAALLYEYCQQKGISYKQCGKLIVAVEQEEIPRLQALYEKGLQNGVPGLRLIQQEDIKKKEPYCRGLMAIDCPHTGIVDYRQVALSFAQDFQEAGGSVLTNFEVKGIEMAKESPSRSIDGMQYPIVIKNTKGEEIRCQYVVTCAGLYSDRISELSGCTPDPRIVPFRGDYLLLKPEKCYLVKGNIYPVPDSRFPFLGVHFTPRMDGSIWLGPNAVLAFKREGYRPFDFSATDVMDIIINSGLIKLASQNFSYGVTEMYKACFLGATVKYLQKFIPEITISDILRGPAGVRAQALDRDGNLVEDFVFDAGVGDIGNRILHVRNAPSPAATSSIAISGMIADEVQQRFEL
Sequence of UniProt Q9H0C8 (Q9H0C8 whole entry, looked up): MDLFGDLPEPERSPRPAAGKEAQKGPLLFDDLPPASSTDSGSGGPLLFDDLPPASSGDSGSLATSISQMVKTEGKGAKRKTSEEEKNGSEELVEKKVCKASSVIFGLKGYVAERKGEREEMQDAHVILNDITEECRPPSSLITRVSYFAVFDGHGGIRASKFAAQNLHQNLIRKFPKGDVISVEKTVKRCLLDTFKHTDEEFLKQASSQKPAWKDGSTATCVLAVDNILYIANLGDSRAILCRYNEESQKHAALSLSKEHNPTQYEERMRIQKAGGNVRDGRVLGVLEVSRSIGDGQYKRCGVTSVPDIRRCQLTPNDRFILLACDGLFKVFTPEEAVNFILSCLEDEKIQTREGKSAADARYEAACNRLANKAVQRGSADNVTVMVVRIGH
Sequence of UniProt Q8N108 (Q8N108 whole entry, looked up): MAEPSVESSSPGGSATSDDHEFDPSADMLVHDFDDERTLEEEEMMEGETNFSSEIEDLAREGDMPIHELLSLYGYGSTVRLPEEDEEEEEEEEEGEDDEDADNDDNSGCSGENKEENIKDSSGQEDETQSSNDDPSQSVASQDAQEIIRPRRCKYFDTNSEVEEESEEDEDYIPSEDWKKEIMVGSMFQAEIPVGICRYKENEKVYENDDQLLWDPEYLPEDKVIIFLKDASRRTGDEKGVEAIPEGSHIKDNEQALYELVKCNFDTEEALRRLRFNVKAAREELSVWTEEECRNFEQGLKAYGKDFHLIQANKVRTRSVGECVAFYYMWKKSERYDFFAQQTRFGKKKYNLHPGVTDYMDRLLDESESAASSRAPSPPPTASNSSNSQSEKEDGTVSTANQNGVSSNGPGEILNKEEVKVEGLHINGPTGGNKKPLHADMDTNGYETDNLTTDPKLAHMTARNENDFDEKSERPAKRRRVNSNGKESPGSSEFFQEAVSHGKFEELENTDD
Sequence of UniProt P02545 (P02545 whole entry, looked up): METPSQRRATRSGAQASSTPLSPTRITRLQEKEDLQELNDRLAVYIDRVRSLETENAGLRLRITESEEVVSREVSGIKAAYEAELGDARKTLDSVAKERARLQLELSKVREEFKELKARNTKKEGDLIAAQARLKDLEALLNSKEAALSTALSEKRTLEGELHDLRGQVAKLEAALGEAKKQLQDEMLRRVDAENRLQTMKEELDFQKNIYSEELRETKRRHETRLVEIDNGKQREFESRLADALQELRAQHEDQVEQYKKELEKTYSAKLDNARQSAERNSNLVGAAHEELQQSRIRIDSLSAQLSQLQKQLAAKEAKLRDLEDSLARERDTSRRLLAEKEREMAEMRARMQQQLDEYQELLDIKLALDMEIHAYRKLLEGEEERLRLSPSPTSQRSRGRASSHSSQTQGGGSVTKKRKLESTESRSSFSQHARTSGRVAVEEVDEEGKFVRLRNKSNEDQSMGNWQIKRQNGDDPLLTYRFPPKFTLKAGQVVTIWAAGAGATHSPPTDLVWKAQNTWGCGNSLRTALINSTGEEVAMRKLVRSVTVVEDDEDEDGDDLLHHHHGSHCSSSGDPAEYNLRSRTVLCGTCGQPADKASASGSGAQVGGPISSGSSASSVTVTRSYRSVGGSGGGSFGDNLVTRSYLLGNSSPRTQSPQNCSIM
Sequence of UniProt Q6N075 (Q6N075 whole entry, looked up): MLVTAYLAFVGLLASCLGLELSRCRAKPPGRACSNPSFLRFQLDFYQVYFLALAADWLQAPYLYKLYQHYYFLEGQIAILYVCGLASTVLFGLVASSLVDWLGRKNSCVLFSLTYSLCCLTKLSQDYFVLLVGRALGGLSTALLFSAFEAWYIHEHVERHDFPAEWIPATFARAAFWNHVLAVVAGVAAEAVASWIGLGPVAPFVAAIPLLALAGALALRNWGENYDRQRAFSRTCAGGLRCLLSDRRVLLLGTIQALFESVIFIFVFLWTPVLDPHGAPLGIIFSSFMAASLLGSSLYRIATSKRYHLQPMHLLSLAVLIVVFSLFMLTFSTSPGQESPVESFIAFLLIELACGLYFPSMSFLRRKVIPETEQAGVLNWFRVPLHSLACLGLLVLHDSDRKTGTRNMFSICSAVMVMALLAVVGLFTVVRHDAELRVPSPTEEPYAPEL
Sequence of UniProt P01116 (P01116 whole entry, looked up): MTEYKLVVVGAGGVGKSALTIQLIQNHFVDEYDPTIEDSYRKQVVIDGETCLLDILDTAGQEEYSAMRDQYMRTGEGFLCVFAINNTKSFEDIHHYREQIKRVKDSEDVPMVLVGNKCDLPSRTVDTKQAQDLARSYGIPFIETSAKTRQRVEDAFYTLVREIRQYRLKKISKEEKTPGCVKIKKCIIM
Sequence of UniProt Q8IWA4 (Q8IWA4 whole entry, looked up): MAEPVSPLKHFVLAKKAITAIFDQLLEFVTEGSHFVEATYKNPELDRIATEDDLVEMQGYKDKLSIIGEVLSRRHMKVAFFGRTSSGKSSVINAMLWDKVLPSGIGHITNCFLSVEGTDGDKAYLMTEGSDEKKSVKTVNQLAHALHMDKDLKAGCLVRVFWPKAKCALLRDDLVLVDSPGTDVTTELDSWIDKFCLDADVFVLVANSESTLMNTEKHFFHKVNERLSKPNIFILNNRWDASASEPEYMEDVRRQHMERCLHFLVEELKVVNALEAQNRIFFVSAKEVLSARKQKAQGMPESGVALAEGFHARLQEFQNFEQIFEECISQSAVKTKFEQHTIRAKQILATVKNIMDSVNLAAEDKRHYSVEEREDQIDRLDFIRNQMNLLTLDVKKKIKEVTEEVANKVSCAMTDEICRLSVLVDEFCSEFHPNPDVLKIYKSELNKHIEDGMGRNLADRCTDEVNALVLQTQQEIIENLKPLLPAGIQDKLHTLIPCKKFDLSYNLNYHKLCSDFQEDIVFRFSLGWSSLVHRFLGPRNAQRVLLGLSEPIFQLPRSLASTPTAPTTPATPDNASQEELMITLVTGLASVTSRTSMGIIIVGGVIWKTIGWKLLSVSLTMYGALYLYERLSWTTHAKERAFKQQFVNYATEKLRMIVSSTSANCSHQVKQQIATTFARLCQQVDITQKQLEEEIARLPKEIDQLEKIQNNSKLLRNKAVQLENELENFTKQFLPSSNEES
Sequence of UniProt Q8TBB5 (Q8TBB5 whole entry, looked up): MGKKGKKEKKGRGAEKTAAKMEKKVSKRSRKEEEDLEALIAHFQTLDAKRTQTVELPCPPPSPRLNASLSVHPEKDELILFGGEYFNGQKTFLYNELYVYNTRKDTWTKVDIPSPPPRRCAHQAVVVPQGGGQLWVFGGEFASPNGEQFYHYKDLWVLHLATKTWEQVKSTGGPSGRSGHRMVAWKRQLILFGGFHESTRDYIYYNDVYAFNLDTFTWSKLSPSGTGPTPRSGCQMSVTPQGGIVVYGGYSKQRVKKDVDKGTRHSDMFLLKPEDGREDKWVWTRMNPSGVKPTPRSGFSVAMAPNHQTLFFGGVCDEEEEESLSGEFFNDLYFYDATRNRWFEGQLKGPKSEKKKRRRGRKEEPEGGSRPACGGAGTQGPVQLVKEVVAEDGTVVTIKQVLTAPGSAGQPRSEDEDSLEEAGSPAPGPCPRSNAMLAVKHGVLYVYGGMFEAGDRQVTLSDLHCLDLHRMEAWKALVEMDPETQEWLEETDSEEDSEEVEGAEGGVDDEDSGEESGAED

Compound in this experiment: C1COCCN1CCN2C3=CC=CC=C3N=C2NC(=O)C4=CC(=CC=C4)[N+](=O)[O-] [IRAK-1-4 Inhibitor I]
Kind of experiment: log2 fold change, soluble protein after heating vs DMSO (PISA); higher = thermal stabilisation; K562 cells, 10 uM, 30 min; active = over 0.2 and 3.5 SD of the protein, either way, in both replicates (recomputed). The method in brief: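 K562 cells at 2×10^6 cells/mL were treated for 30 min with 10 μM compound, and aliquots were heated for 3 min over 48°C-58°C before pooling. Extraction used PBS with 0.5% NP-40 at 4°C, and soluble protein was the supernatant after 21,000xg for 90 min, measured by TMTpro 16plex LC-MS/MS with channel sums equalised. Thermal stability values, relative to control samples and from duplicates, are log2 fold changes.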
On to KPNA6 (UniProt O60684), for which the log2 fold change is -0.046.
KDM3B (UniProt Q7LBC6): the log2 fold change is -0.01.
Consider LMBRD2 (UniProt Q68DH5), for which the log2 fold change is 0.14.
As for ME2 (UniProt P23368), the log2 fold change is 0.009.
Regarding ILKAP (UniProt Q9H0C8), the log2 fold change is -0.07.
Take MFN2 (UniProt O95140): the log2 fold change is -0.033.
INPP5B (UniProt P32019): the log2 fold change is -0.1.
Regarding LARP1 (UniProt Q6PKG0), the log2 fold change is -0.131.
Next, MIER1 isoform 12 (UniProt Q8N108): 0.055; L2HGDH (UniProt Q9H9P8): 0.095.
With KRAS isoform 2 (UniProt P01116), the log2 fold change was 0.045.
As for LTO1 (UniProt Q8WV07), the log2 fold change was -0.028.
With MFN1 (UniProt Q8IWA4), the log2 fold change is 0.057.
Regarding IKZF1 (UniProt Q13422), the log2 fold change was -0.017.
For the target MAP3K7 (UniProt O43318), the log2 fold change is -0.123.
On to KIF3A (UniProt Q9Y496), for which the log2 fold change was 0.04.
With IMMT isoform 4 (UniProt Q16891), the log2 fold change was 0.037.
Regarding LDLR (UniProt P01130), the log2 fold change was 0.03.
As for LMNA (UniProt P02545), the log2 fold change is 0.006.
Next, MAGI1 (UniProt Q96QZ7): 0.
Consider MAP3K4 isoform 2 (UniProt Q9Y6R4), for which the log2 fold change was 0.049.
For IWS1 (UniProt Q96ST2), the log2 fold change was -0.026.
The same measure for INTS5 (UniProt Q6P9B9): 0.076; for KLHDC4 (UniProt Q8TBB5): -0.008; for LSS (UniProt P48449): -0.119.
As to MAN2B2 (UniProt Q9Y2E5), the log2 fold change is 0.086.
As to KHDC4 (UniProt Q7Z7F0), the log2 fold change was 0.034.
As to MCCC2 (UniProt Q9HCC0), the log2 fold change was 0.046.
For MAPKAPK5 (UniProt Q8IW41), the log2 fold change is 0.029.
Regarding JMJD6 isoform 3 (UniProt Q6NYC1), the log2 fold change was -0.02.
Turning to LARP4B (UniProt Q92615), the log2 fold change was -0.122.
As for LEO1 (UniProt Q8WVC0), the log2 fold change is 0.134.
Consider KDM1A isoform 2 (UniProt O60341), for which the log2 fold change was -0.014.
The same measure for MFSD5 isoform 2 (UniProt Q6N075): -0.068.
As to ITIH4 (UniProt Q14624), the log2 fold change was 0.043.
As for LARP4 isoform 4 (UniProt Q71RC2), the log2 fold change was -0.091.
Consider LTV1 (UniProt Q96GA3), for which the log2 fold change was -0.101.
The same measure for LIAS (UniProt O43766): 0.029.
